Data on 40 molecules can be found in ChEMBL document CHEMBL3988442, “University of Dundee, Small-Polar-MMV Screening Library” (2021).

Molecules are shown by their SMILES.

In the assay the target is T1, Aspartate--tRNA(Asp/Asn) ligase (Mycobacterium tuberculosis (strain ATCC 25618 / H37Rv)) (UniProt P9WFW3).
T1 sequence (whole entry): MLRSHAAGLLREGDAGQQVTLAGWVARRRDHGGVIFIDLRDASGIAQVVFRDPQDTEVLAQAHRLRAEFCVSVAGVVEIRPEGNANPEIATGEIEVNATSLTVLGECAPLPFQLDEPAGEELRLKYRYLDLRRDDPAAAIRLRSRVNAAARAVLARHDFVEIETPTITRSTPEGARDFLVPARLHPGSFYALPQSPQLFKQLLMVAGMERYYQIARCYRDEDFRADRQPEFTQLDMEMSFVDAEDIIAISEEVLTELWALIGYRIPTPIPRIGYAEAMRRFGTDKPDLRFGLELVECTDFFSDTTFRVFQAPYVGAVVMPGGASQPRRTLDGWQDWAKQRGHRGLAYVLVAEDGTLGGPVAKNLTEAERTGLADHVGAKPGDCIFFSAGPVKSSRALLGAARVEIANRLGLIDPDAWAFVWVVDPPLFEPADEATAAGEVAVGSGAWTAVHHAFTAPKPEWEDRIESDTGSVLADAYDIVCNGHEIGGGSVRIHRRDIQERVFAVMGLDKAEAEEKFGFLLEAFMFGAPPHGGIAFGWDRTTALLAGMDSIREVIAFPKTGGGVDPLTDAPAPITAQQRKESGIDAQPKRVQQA
The experiment in a line: Assay for Asp RNA synthetase-1 from Mycobacterium tuberculosis. It is filed as functional. Also noted: scale not given: in the data most compounds retested in dose-response had high values. As to conditions: 30 µM.
For `CN(C)C(=O)N1CCN(Cc2nnc(C(C)(C)C)o2)CC1`, the Percent Effect was -2.73%.
On to `Cn1ncc2c(=O)[nH]c(CN3CCCC3CC3CCCCC3)nc21` (stereo not given), for which the Percent Effect was -3.06%.
As for `Cc1nc(C)n(CC2CCCN(Cc3cccc(C#N)c3)C2)n1` (stereo not given), the Percent Effect is 3.85%.
On to `CCc1nc(CCNC(=O)NC2CC2)sc1C`, for which the Percent Effect stood at 5.19%.
As to `O=c1c2ccccc2nc2n1C(CSc1ccc(Cl)cc1Cl)CN2` (stereo not given), the Percent Effect amounted to 4.53%.
Under `O=C(Cn1nc2c(cc1=O)CSCC2)NC(Cc1ccccc1)C(=O)O` (stereo not given) stands 0.581%.
The result for `O=C(CC1CCCC1)N1C[C@@H]2CCN(c3cccnc3)C[C@@H]2C1` reads 2%.
In the case of `Cc1cc(CN2CCOC(CN(C)c3cccnn3)C2)no1` (stereo not given), the Percent Effect is -2.36%.
For the molecule `O=C(NCCn1ccnc1)c1ccn(-c2cccc(F)c2)n1`, the Percent Effect was determined as 5.59%.
As to `CC(C)c1nc(C2CCCN(C(=O)c3ccc4[nH]cnc4c3)C2)no1` (stereo not given), the Percent Effect was 2.42%.
The result for `Cc1noc(C2CCCCN2C(=O)NC2CCCC2)n1` (stereo not given) reads 5.06%; that for `COC1COC2(CCN(Cc3ccccc3Cl)CC2)C1` (stereo not given), 3.77%.
Consider `Cc1cc(C)n(CC2CN(CC(=O)Nc3nncs3)CCO2)n1` (stereo not given), for which the Percent Effect was 1.4%.
Take `Cc1cc2ccccc2n1CCC(=O)NCc1ncc[nH]1`: the Percent Effect was -0.164%.
In the case of `CCn1cnnc1CNC(=O)N1CCN(c2cccc(OC)c2)CC1`, the Percent Effect is 0.152%.
`COCCN1C(=O)CCC12CCN(C(=O)CC1CC1)CC2`: the Percent Effect was determined as 2.75%.
In the case of `CS(=O)(=O)N1CCC(c2nnc3ccc(C(=O)N4CCCC4)cn23)C1` (stereo not given), the Percent Effect turned out to be 2%.
Take `CCc1nc(CN(C)C2CCN(CCn3cc(C#N)cn3)C2)no1` (stereo not given): the Percent Effect came to 9.06%.
For `Cc1ccccc1C(=O)N1CCC(n2nnc3cc(F)ccc32)CC1`, the Percent Effect is -5.01%.
Regarding `Cc1nc(C)n(C2CCCN(C(=O)CCCOc3ccccc3)C2)n1` (stereo not given), the Percent Effect was -1.97%.
As to `CCNC(=O)CCN1CCC(c2cc(N3CCOCC3)nc(C)n2)CC1`, the Percent Effect was -4.4%.
Turning to `CCOc1nnc(CN(C)CC2CCCN2c2cccnn2)s1` (stereo not given), the Percent Effect is -1.14%.
Take `O=C(c1cnc(-c2ccco2)s1)N1CCCC1Cn1cccn1` (stereo not given): the Percent Effect was -5.14%.
For `CCn1cc(CN2CCCn3nc(CNC(=O)C4CCC4)cc3C2)cn1`, the Percent Effect was determined as 4.07%.
With `CCc1c(C)nc2n(c1=O)CC(C(=O)Nc1ccccc1F)CS2` (stereo not given), the Percent Effect was -3.83%.
Regarding `Cc1cc2c(cc1C)C(NCc1nnc3n1CCCCC3)CCCO2` (stereo not given), the Percent Effect was determined as 0.212%.
As to `O=C(Cc1ccccc1)N1CCC2(CC(=O)N(c3cccc(F)c3)C2)C1` (stereo not given), the Percent Effect was -1.85%.
The result for `COc1ccc(CN2CCC3(CC2)NC(=O)CC3c2ccncc2)cc1` (stereo not given) reads 5.29%; that for `Cc1ccc(N(C)C2CCN(C(=O)c3ccsc3)CC2)nn1`, 0.243%.
In the case of `O=C(CN1CCCC(Cn2cncn2)C1)NCc1ccco1` (stereo not given), the Percent Effect was -4.69%.
As to `Cc1ccc(OCCCNC(=O)NC(C)c2nncn2C)cc1` (stereo not given), the Percent Effect was -2.1%.
The result for `CN(Cc1ccsc1)C(=O)CN1CCCC1Cn1cccn1` (stereo not given) reads 2.25%.
The result for `COc1ccc(CC(=O)N2CCCC2Cn2cccn2)cc1F` (stereo not given) reads -0.871%; that for `CC(C)[C@H](NC(=O)NC1CCS(=O)(=O)C1)C(=O)NCc1ccccc1Cl` (stereo not given in full), 0.145%; that for `Cc1cc(=O)n(CC(=O)Nc2ccc(C(N)=O)cc2)nc1C`, -0.0781%.
As for `CCc1nc(CN2CCCC(NCc3cc(C)no3)C2)no1` (stereo not given), the Percent Effect is 3.46%.
In the case of `Cc1cc(CN2CCN(C(C)c3nc(C4CC4)no3)CC2)no1` (stereo not given), the Percent Effect turned out to be 3.89%.
As for `CS(=O)(=O)c1ccccc1C(=O)NCC1Cc2ccccc2O1` (stereo not given), the Percent Effect amounted to 9.98%.
As for `NC(=O)C1(CCCc2cccnc2)CCCN(c2ncccn2)C1` (stereo not given), the Percent Effect is -0.456%.
The result for `CCSCCNC(=O)C(c1cccc(F)c1)N(C)C` (stereo not given) reads 0.0558%.
